Screens as filed in PubChem.
nsP2pro inh: CHIKV nsP2 protease inhibition, primary qHTS; Potency, µM (doses to about 24.9 µM), usual class: inhibitors; AID 1964107; FRET peptide cleavage, nsP2pro, fluorescence 1 h; actives 1.1% (n = 31,000); also: nearly all actives have a fitted effect of over 60% in size
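FRET cleavage of 2.5 uM peptide 2 by 150 nM CHIKV protease domain at pH 8.0 (Tris, Tween 20). Compounds at 7 concentrations (up to 25 uM) preincubated 15 min. Fluorescence read after 1 h at room temperature.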
CHIKV nsP2 cell: cell-based CHIKV nsP2 protease inhibition, secondary; shares compounds with nsP2pro inh; cell-based CHIKV nsP2 protease reporter assay; Potency, µM (top dose mostly 51.1 µM), actives largely listed as inhibitors; actives 10% (n = 450); also: nearly all actives have a fitted effect of over 70% in size
CHIKV NSP2 FL: selectivity test for CHIKV nsP2 protease inhibitors: full-length NSP2; shares compounds with nsP2pro inh; Full-length CHIKV NSP2 protease enzymatic counterscreen; Potency, µM (top dose mostly 50.7 µM), hits mostly inhibitors; actives 39% (n = 410); AID 1964101; also: nearly all actives have a fitted effect of over 65% in size
Furin counterscr: human furin inhibition, counterscreen for nsP2pro inhibitors. shares compounds with nsP2pro inh. Recombinant human furin enzymatic counterscreen, fluorogenic substrate. Potency, µM (doses to about 50.6 µM), actives largely listed as inhibitors. actives 6% (n = 410). AID 1964102
NS23 peptide cs: selectivity test for CHIKV nsP2 protease inhibitors: endogenous NS2/3 peptide; shares compounds with nsP2pro inh; Purified CHIKV nsP2 protease, endogenous NS2/3 peptide cleavage; Potency, µM (series often up to 51 µM), actives largely listed as inhibitors; actives 34% (n = 410); also: nearly all actives have a fitted effect of over 55% in size
Papain cs: inhibits papain in a CHIKV nsP2 protease selectivity counterscreen; shares compounds with nsP2pro inh; purified papain protease activity, enzymatic inhibition; Potency, µM (doses to about 51 µM), most hits filed as inhibitors; actives 5% (n = 410)
nsP2pro conf qHTS: CHIKV nsP2 protease inhibition, confirmatory qHTS; actives 43% (n = 410); shares compounds with nsP2pro inh; AID 1964105; Potency, µM (series often up to 25.5 µM), actives largely listed as inhibitors; CHIKV nsP2 protease enzymatic activity, qHTS; also: nearly all actives have a fitted effect of over 75% in size
HCV NS3 4A cs: HCV NS3/4A protease inhibition, counterscreen | HCV NS3/4A protease biochemical counterscreen | AID 1964106 | actives 20% (n = 410) | shares compounds with nsP2pro inh | Potency, µM (highest dose often 50.9 µM), most hits filed as inhibitors; also: nearly all actives have a fitted effect of over 55% in size
Numbers stand for hits; ! = not confirmed by another sample. This excerpt belongs to a sample that is enriched for hits. Calls follow the shape of the full dose curve.

Screening O=c1c2ccccc2nc2sc(Nc3cccc(N4CCN5CCCCC5C4)c3)nn12 (configuration not stated) returned nsP2pro inh inactive.
Screening O=C(Nc1ccc(Br)c(Br)c1)Nc1cccc(-c2ccncc2)n1 returned nsP2pro inh inactive.
`CC(C)(C)OC(=O)N1CCC(c2c(C(=O)NCCc3ccccc3)cnn2-c2ccc(F)cc2F)CC1` gave nsP2pro inh inactive.
For Cc1nn(-c2ccccc2)c2c1C(C)N(C1CCN([S+](=O)([O-])c3ccccc3)CC1)C2=O (configuration not stated) the results were nsP2pro inh inactive.
Cc1ccccc1C(C(=O)NC1CCCCC1)N(C(=O)Cn1cnc2ccccc21)c1cccc(F)c1 (configuration not stated) was read as nsP2pro inh inactive.
Screening Cc1ccc(C)c(N2CCN(C(=O)Cn3ncc4ccsc4c3=O)CC2)c1 returned nsP2pro inh inactive.
Screening CC(C)N1CCc2c(sc(NC(=O)C3CCCC3)c2-c2nc3ccccc3s2)C1 returned nsP2pro inh inactive.
For O=C(c1cccc(C(F)(F)F)c1)N1CC(CO)C2(CCNCC2)C1 (configuration not stated) the results were nsP2pro inh inactive.
O=C1c2ccccc2-c2nc3nnnn3nc21 (tested in a mixture with another compound) was read as nsP2pro inh inconclusive, CHIKV nsP2 cell inconclusive, CHIKV NSP2 FL inconclusive, Furin counterscr inactive, NS23 peptide cs 0.92µM, Papain cs inactive, nsP2pro conf qHTS inconclusive and HCV NS3 4A cs inactive.
For CCCCCCCCCCCCCCCCCC(=O)NCCCC[C@H](NC(=O)CC[C@@H](NC(=O)[C@H](C)NC(=O)[C@@H](C)O[C@H]1[C@H](O)[C@@H](CO)OC(O)[C@@H]1NC(C)=O)C(N)=O)C(=O)O (some centres not stated) the results were nsP2pro inh inactive.
`CC(=O)c1ccc(N2CCN(S(=O)(=O)c3ccc4[nH]c(=O)[nH]c4c3)CC2)cc1` gave nsP2pro inh inactive.
For O=C(CSc1oc(-c2ccccc2)nc1S(=O)(=O)c1ccccc1)c1ccccc1 the results were nsP2pro inh inactive.
For COC(=O)c1c(NC(=O)CCCOc2cccc(C)c2)sc2c1C(C(=O)OC)CC2 (configuration not stated) the results were nsP2pro inh 1.9µM, CHIKV nsP2 cell 15µM!, CHIKV NSP2 FL 18µM, Furin counterscr inactive, NS23 peptide cs 5.2µM, Papain cs inactive, nsP2pro conf qHTS 2.5µM and HCV NS3 4A cs inactive.
Screening COCCOc1cnc2ccn([C@H](C)c3nnc4c(F)cc(-c5cnn(C)c5)cn34)c(=O)c2c1 returned nsP2pro inh inconclusive, CHIKV nsP2 cell inactive, CHIKV NSP2 FL inactive, Furin counterscr inactive, NS23 peptide cs inactive, Papain cs inactive, nsP2pro conf qHTS inconclusive and HCV NS3 4A cs inactive.
`S=C(NC1CCCCC1)N[C@H]1CO[C@H]2[C@@H]1OC[C@@H]2n1nnnc1Oc1ccc(-n2ccnc2)cc1` gave nsP2pro inh inactive.
`COc1ccc(CCNC(=O)CCn2c(=O)c3ccccc3n(CC(=O)Nc3cc(Cl)ccc3C)c2=O)cc1OC` gave nsP2pro inh inactive.
Screening Oc1ccc(CNc2ccccc2Cl)c2cccnc12 returned nsP2pro inh inactive.
For CCOC(=O)c1ccc(OCCN2C[C@H](O)[C@@H](O)[C@H](O)[C@H]2CO)cc1 the results were nsP2pro inh inconclusive, CHIKV nsP2 cell inactive, CHIKV NSP2 FL inconclusive, Furin counterscr 14µM, NS23 peptide cs inactive, Papain cs inactive, nsP2pro conf qHTS inconclusive and HCV NS3 4A cs inactive.
CC1=NOC2(CCN(Cc3ccc(Cl)cc3)CC2)C1 was read as nsP2pro inh inactive.
`Oc1cc(CNC(=S)/C=C/c2cc(O)c(O)c(Br)c2)cc(O)c1O` gave nsP2pro inh 5.6µM, CHIKV nsP2 cell 0.22µM, CHIKV NSP2 FL 15µM, Furin counterscr inconclusive, NS23 peptide cs 6.5µM, Papain cs inconclusive, nsP2pro conf qHTS 5µM and HCV NS3 4A cs 3.7µM.
Screening O=C(c1ccc2c(c1)ncn2-c1cccc(C(F)(F)F)c1)N1CCCCC1 returned nsP2pro inh inactive.
`CCOC(=O)c1ccc(N2C(=O)c3n[nH]c(-c4ccco4)c3C2c2cccc(F)c2)cc1` (configuration not stated) gave nsP2pro inh inactive.
